From PubChem BioAssay
AMA1-RON2 inh: qHTS for Inhibitors of AMA1-RON; Towards Development of Antimalarial Drug Lead: Primary Screen; Plasmodium falciparum AMA1 (3D7) - RON2 peptide interaction; AlphaScreen AMA1-biotinylated RON2 peptide binding; Potency, µM (top dose mostly 58.2 µM), for the others: at the highest dose activity change, negative = inhibition, hits mostly inhibitors; 360,000 tested, 0.2% active;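 note: 0% = vehicle wells and -100% = peptide control; nearly all actives have a fitted effect of over 45% in size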
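AMA1 (3D7) with his tag at 25 nM final met compounds first, then biotinylated RON2 peptide at 25 nM; detection used donor plus acceptor beads, 10 µg/mL apiece, read by AlphaScreen after 30 min at room temperature.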
AmpC detergent: qHTS Inhibitors of AmpC Beta-Lactamase (assay with detergent) | 370,000 tested, 0.041% active | P00811 | Potency, µM (series often up to 114 µM), for the others: at the highest dose activity change, negative = inhibition, hits mostly inhibitors | AmpC hydrolysis of nitrocefin, absorbance 480 nm, 0.01% Triton;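 note: 0% = no-compound wells and -100% = no-enzyme wells; nearly all actives have a fitted effect of over 25% in size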
Target sequence (P00811 whole entry, looked up): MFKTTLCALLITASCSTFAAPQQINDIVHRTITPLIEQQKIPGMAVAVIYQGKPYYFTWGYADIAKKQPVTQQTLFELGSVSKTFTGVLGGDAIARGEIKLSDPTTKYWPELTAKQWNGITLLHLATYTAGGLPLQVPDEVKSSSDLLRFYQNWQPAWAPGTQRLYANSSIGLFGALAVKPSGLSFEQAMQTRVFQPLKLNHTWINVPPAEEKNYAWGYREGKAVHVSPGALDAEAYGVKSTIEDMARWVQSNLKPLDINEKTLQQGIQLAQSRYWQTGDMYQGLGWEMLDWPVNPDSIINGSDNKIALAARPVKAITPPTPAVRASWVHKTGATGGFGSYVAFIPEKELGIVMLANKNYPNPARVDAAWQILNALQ
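AmpC (5.3 nM in the dispensed reagent) in 20 mM phosphate pH 7.0 with 0.01% (detergent screen) or 0.0001% Triton X-100 was preincubated with compounds for 15 min at room temperature. Nitrocefin was then added from an 800 uM solution, and hydrolysis was followed at 480 nm.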
AmpC inh no detg: qHTS Inhibitors of AmpC Beta-Lactamase (assay without detergent) | AmpC nitrocefin hydrolysis, absorbance 480 nm, 0.0001% Triton | Potency, µM (top dose mostly 57.1 µM), inactives show at the highest dose activity change, negative = inhibition, hits mostly inhibitors | 330,000 tested, 0.52% active | AID 485341, 2010;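 note: plate controls were no compound for no effect and no enzyme for full effect; nearly all actives have a fitted effect of over 20% in size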
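20 mM phosphate pH 7.0 + 0.01% (detergent screen) or 0.0001% Triton X-100; 5.3 nM AmpC reagent; cpd preinc 15 min RT; nitrocefin (800 uM stock) to start; A480 q20 s × 4 min; Activity was normalised to no-enzyme and no-compound control wells.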
HCV inhibitor: qHTS Assay for Inhibitors of Hepatitis C Virus (HCV); Huh7.5.1 HCVcc-Cre infection, luciferase reporter, 44 h; AID 651820, 2012; 340,000 tested, 3.4% active; Potency, µM (titrated, usually from 41.8 µM), for inactives: top-dose activity change, negative = inhibition, most hits filed as inhibitors
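A cell-based infection assay in which seeded cells (1,000 per well) receive test compound after 4 h, are inoculated with HCVcc-Cre at approximately 0.5 moi, and are incubated 44 h before luminescence detection.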
Pf growth 96h: Primary qHTS for delayed death inhibitors of the malarial parasite plastid, 96 hour incubation; P. falciparum luciferase reporter growth, 96 h; Potency, µM (highest dose often 28.7 µM), for inactives: top-dose activity change, negative = inhibition, most hits filed as inhibitors; 320,000 tested, 6.9% active; AID 504834, 2011
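Parasite growth measured via integrated firefly luciferase reporter in P. falciparum. Infected erythrocytes at 2% hematocrit, 0.05% parasitemia final were treated 96 hours at 37 C under 5% CO2, and luminescence was read.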
Pf growth 48h: Primary qHTS for delayed death inhibitors of the malarial parasite plastid, 48 hour incubation; P. falciparum luciferase growth in erythrocytes, 48 h; Potency, µM (top dose mostly 28.7 µM), for the others: top-dose activity change, negative = inhibition, actives largely listed as inhibitors; 310,000 tested, 5.9% active; AID 504832, 2011
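Erythrocytes infected with P. falciparum carrying an integrated firefly luciferase reporter (2% hematocrit, 0.1% parasitemia final) were exposed to compounds in RPMI 1640 with 0.5% Albumax at 37 C, 5% CO2. Growth inhibition was scored as reduced luminescence.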
Numbers without * were called inactive; u = inconclusive; x = no result given; [ ] = another dose, or the depositor's remark. An excerpt weighted towards active compounds, which were near 11% of everything screened. Calls come from the whole dose curve; as a rule, active = well fitted curve in the direction sought with a large enough effect; inconclusive = small, poorly fitted or top-dose-only effect, or another doubt; inactive = no such curve, though single readings can be large; an effect the other way counts as inactive or inconclusive. Unless noted, % is set by controls: 0 for no effect and ±100 for the full control effect; potency is the fitted concentration of half-maximal effect.

SMILES	AMA1-RON2 inh	AmpC detergent	AmpC inh no detg	HCV inhibitor	Pf growth 96h	Pf growth 48h
CCCOc1ccc(C(=O)N(Cc2ccccc2Cl)C2CCS(=O)(=O)C2)cc1 (stereo not drawn)	x	6.6%	x	x	x	x
COc1ccc(C2C=C(C)Nc3ncnn32)cc1 (stereo not drawn)	-1.2%	x	x	2.0%	x	x
Cc1ccc(Cl)cc1N1CCN(C(=O)c2cnc(N3CCOCC3)c3ccccc23)CC1	x	-6.0%	x	x	x	x
CCc1ccc(NC(=O)Cn2cc(S(=O)(=O)c3ccc(F)cc3)c(=O)c3cc(OC)ccc32)cc1	x	6.7%	x	x	x	x
Cc1cccc(N/C=C/C(=O)c2cccs2)c1C	-7.2%	-2.5%	-29.7%	u	4.65µM*	167.7%
COc1cc2c(cc1NC(=O)CSc1nnc(Cc3cccs3)n1Cc1ccco1)oc1ccccc12	-8.3%	-7.1%	-7.6%	2µM*	u	x
COC(=O)C1=C(C(=O)OC)[C@@H]2N(C)c3ccccc3[C@@]23C[C@@H](CO)N(C(=O)NCCBr)C3=N1	-1.8%	1.3%	86.2%	u	u	9.28µM*
CCOC(=O)c1sc2nccc(N(C)C)c2c1N=CNOCc1ccccc1	78.0%	1.4%	92.6%	7.94µM*	u	x
COc1cccc(NC(=O)CCN2C(=O)c3ccccc3Sc3ncccc32)c1	-19.6%	u	-15.4%	-5.4%	2.94µM*	-16.1%
Cc1cc2nn(-c3ccccc3)nc2cc1NC(=O)COc1ccc(Cl)cc1	x	15.4%	x	x	x	x
N#Cc1nc(COc2ccc(-c3ccccc3)cc2)oc1NCCCN1CCOCC1	-14.4%	-9.8%	189.7%	u	u	u
CCn1nc(C)c(CCN(C)C(=O)Nc2cccc(Cl)c2C)c1C	x	-2.1%	x	x	x	x
CC1=C(C)CC(C(=O)NCc2cccc(Cl)c2)C(C(=O)O)C1 (stereo not drawn)	x	-9.8%	-8.8%	x	13.1µM*	10.2%
CCCCOc1ccccc1C(=O)N(Cc1cccc(F)c1)C1CCS(=O)(=O)C1 (stereo not drawn)	x	13.4%	x	x	x	x
CC1CCCCN1C(=O)CSc1nc2ccccc2nc1Cc1ccccc1 (stereo not drawn)	x	3.7%	x	x	x	x
Cc1cc2c(n1-c1ccc(C(=O)NCc3ccccc3Cl)cc1)CCCC2	x	27.3%	x	x	x	x
COc1ccc(-c2cc(C(F)(F)F)n3nc(C)c(-c4ccccc4)c3n2)cc1OC	x	17.4%	x	x	x	x
CCOc1ccc(NC(=O)[C@@H]2CCCN2C(=O)c2cccs2)cc1S(=O)(=O)N1CCCCC1	-7.7%[11.6 µM]	1.0%	-0.6%	0.5%	9.28µM*	u
CCN(CC)C(=O)C1CCCN(c2ccc([N+](=O)[O-])cc2/C=N/NC(=O)c2ccc([N+](=O)[O-])cc2)C1 (stereo not drawn)	56.0%	-10.1%	-14.7%	-5.1%	u	u
CCCC(CCC)C(=O)Nc1ccc2c(c1)N(C(=O)CN1CCN(C)CC1)c1ccccc1CC2	10.2%	1.4%	223.0%	u	-6.0%	5.22µM*
c1ccc(-c2ncc(CSc3nncn3-c3ccccc3)s2)cc1	-9.7%	6.5%	18.0%	-13.4%	u	x
Clc1ccc(-c2cn(-c3ccccc3)c3[n+]2CCS3)cc1	-7.3%	6.8%	-11.8%	-23.0%	33.6%[5.75 µM]	u
C[C@]12CC[C@@H]3c4ccc(OC(=O)c5ccccc5)cc4CC[C@H]3[C@@H]1CC[C@@H]2O	-2.2%	u	-11.7%	-5.8%	8.28µM*	u
NC(=O)C(=CNc1nc(-c2ccc(Cl)c(Cl)c2)cs1)C(N)=O	x	-7.4%	14.1µM*	x	u	u
COC(=O)[C@@]12CCCCN1[C@H](c1ccc(-c3ccc(Cl)c(Cl)c3)c(OC)c1)[C@@H]1C(=O)N(C)C(=O)[C@@H]12	11.5%	x	x	-29.1%	x	x
